Our source for the inhibition values is PubChem BioAssay.

Test [1] addresses PEG-3 (UniProt Q6IN02). Description: inhibition of PEG-3 promoter-driven reporter – cell-based, HeLa, luciferase, CREF/GAPDH counter-screen panel, dose response (AID 624167). The conditions noted are these: CREF/GAPDH counter-screens; HeLa PEG-Prom luciferase reporter, overnight, run 1, dose range 1, at 100 µM (top of the series) unless noted. A general note: The purpose of a counterscreen is to sort out artefacts and off-target activity.

Test [2] concerns the target PEG-3 (UniProt Q6IN02). Described as above. The conditions noted are these: CREF/GAPDH counter-screens; HeLa PEG-Prom luciferase reporter, overnight, run 2, dose range 1, at 100 µM (top of the series) unless noted.

PEG-3, sequence (Q6IN02 whole entry, looked up): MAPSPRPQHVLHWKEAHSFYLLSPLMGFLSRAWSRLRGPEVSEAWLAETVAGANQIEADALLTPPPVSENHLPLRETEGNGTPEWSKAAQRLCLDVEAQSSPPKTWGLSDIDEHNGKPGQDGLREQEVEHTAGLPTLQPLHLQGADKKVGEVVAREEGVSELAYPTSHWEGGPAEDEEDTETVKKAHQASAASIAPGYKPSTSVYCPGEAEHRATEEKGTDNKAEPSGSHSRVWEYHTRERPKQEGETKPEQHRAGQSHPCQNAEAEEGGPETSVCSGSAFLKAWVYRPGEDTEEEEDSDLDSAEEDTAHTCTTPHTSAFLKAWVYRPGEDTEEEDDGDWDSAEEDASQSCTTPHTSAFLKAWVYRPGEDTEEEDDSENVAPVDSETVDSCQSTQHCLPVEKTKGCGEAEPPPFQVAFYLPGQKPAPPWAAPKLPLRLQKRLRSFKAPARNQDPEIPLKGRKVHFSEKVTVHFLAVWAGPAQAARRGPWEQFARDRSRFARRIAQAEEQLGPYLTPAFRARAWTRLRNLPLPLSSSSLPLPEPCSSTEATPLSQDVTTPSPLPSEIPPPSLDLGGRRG

What is called inhibition is the drop in the measured response relative to a control, in per cent. `COc1ccc(-c2cc(C(F)F)n3ncc(C(=O)n4ccnc4C)c3n2)cc1`: the inhibition with PEG-3 [1] was determined as 99.6%; with PEG-3 [2] it was 101%.

For the molecule `Cc1nc(-c2ccc(F)cc2)c(CC(=O)N(C)CC(=O)Nc2ccc(Cl)c(C(F)(F)F)c2)s1`, the values for the inhibition with PEG-3 [1] and with PEG-3 [2] were 99.8% and 102%, respectively.

Turning to `O=C(O)c1ccc(N/N=C/c2ccc(OC(=O)c3ccccc3Cl)cc2)cc1`, the inhibition was found to be 99.2% with PEG-3 [1] and 71.9% with PEG-3 [2].

Consider `O=C(/C=C/c1cc(Br)ccc1O)c1ccco1`, for which the inhibition in the test with PEG-3 [1] worked out at 102%; in the test with PEG-3 [2] it was 101%.

For `CC(=O)NC(c1ccccc1)c1cc(Cl)c2cccnc2c1O` (centres undefined), the inhibition with PEG-3 [1] was found to be 96.6%; with PEG-3 [2] it was 99.7%.

On to `COc1cccc(-c2sc3ccc(OC)cc3c2-c2ccc(OCCN(C)C)cc2)c1`, for which the inhibition with PEG-3 [1] was determined as 94.3%; in the test with PEG-3 [2], 98.3%.

As for `OC[C@@H]1[C@@H](c2ccc(Cl)cc2)C(c2cccc(Cl)c2)=NN1c1ccccc1`, the inhibition with PEG-3 [1] is 102%; with PEG-3 [2], 101%.

Take `Cc1cccc(N=C2Sc3nc4c(C)c(C)ccc4cc3CN2CCN2CCOCC2)c1`: the figures for the inhibition with PEG-3 [1] and with PEG-3 [2] were 85.6% and 93.7%, respectively.

For the molecule `CCN(CCN(C)C)C(=O)C1CCN(S(=O)(=O)c2c(C)noc2/C=C/c2ccccc2F)CC1`, the results for the inhibition with PEG-3 [1] and with PEG-3 [2] were 90.8% and 97.5%, respectively.

For the molecule `COc1ccccc1C1c2ccc3ccccc3c2Oc2ncn(CCCO)c(=N)c21` (centres undefined), the inhibition in the test with PEG-3 [1] was 102%; with PEG-3 [2], 98.3%.

Take `COc1ccc2sc(N(CCCN(C)C)C(=O)c3ccc(S(=O)(=O)N4CCCc5ccccc54)cc3)nc2c1`: the inhibition in the test with PEG-3 [1] was found to be 98.4%; in the test with PEG-3 [2], 102%.

Take `CCc1nc(Nc2ccc(N3CCN(C(C)=O)CC3)cc2)c2oc3ccccc3c2n1`: the values for the inhibition with PEG-3 [1] and in the test with PEG-3 [2] were 101% and 99.9%, respectively.

For the molecule `O=C1c2ccccc2C(=O)C12OC2c1ccc(Cl)cc1Cl` (centres undefined), the inhibition in the test with PEG-3 [1] is 99%; in the test with PEG-3 [2], 102%.

Consider `COc1ccc(NC(=O)Nc2nc(C(N)C3CCCCC3)cs2)cc1` (centres undefined), for which the results for the inhibition in the test with PEG-3 [1] and with PEG-3 [2] were 101% and 99%, respectively.

As for `Cc1cc(-n2c(SCC(=O)Nc3ccc(F)c(F)c3)nc3n[nH]c(C)c3c2=N)ccc1Cl`, the inhibition amounted to 100% in the test with PEG-3 [1] and 95.3% in the test with PEG-3 [2].

As for `COc1cc(C(=O)/C=C/c2cccnc2)c([N+](=O)[O-])cc1OC`, the inhibition with PEG-3 [1] came to 102%; with PEG-3 [2], 99.8%.

On to `O=C(CCN1C(=O)/C(=C/c2cccs2)SC1=S)N1CCCCC1`, for which the results for the inhibition in the test with PEG-3 [1] and with PEG-3 [2] were 96.2% and 94.3%, respectively.

Consider `CC1=CC(C)[C@H](/C=N/n2c(=O)[nH]c3c([nH]c4ccc(Br)cc43)c2=O)C(C)C1` (some centres undefined), for which the inhibition with PEG-3 [1] was 12.7%; in the test with PEG-3 [2], 77.5% [run 2, dose range 1, at 12.5 µM].

`COc1ccc2nc3n(c(=O)c2c1)-c1cc2ccccc2cc1C(=O)NC3Cc1ccc(O)cc1` (centres undefined): the results for the inhibition with PEG-3 [1] and with PEG-3 [2] were 86.9% and 98.8%, respectively.

For `Cc1cc(C)c2c(N)c3ccccc3nc2n1`, the inhibition with PEG-3 [1] was 102%; in the test with PEG-3 [2], 101%.

On to `Cc1ccccc1NC(=O)Nc1nc(C(N)C2CCCCC2)cs1` (centres undefined), for which the inhibition with PEG-3 [1] came to 98.9%; with PEG-3 [2], 99.7%.

For `CC(=O)Nc1cccc(-c2cc(NC=O)c3ncc(-c4ccc(C(C)=O)cc4)n3c2)c1`, the inhibition was 12.8% with PEG-3 [1] and 31.9% with PEG-3 [2].

In the case of `COc1cccc(/C=N/NC(=O)c2c(-c3ccccc3)noc2C)c1O`, the inhibition was 33.5% with PEG-3 [1] and 54.6% with PEG-3 [2].

For the molecule `CCCC(=O)NC(c1cccc([N+](=O)[O-])c1)c1ccc2cccnc2c1O` (centres undefined), the inhibition is 75.7% [run 1, dose range 1, at 50 µM] in the test with PEG-3 [1] and 98.9% in the test with PEG-3 [2].

With `Cc1ccc2cc3c(N)c4c(C)ccc(C)c4nc3nc2c1`, the inhibition in the test with PEG-3 [1] stood at 94.6%; with PEG-3 [2] it was 93.7%.

Turning to `COc1ccc(C(=O)Nc2cccc(C(=O)N/N=C/c3ccc(OC)cc3OC)c2)cc1`, the inhibition with PEG-3 [1] came out at 84.1%; with PEG-3 [2], 93.1%.

For `CCOC(=O)/C(=C\c1ccccc1)C(=O)CCN1CCOCC1`, the inhibition with PEG-3 [1] and with PEG-3 [2] was 102% throughout.

For the molecule `COC(=O)C1=C(C(=O)OC)C(C(=O)OC)C(C(=O)OC)C(C(=O)OC)(C(=O)OC)C(C(=O)OC)=C1C(=O)OC` (centres undefined), the inhibition came to 99% in the test with PEG-3 [1] and 101% with PEG-3 [2].

`COc1ccc(Nc2oc(COc3ccccc3OC)nc2C#N)cc1`: the inhibition came to 69.9% with PEG-3 [1] and 88.5% with PEG-3 [2].

Consider `CCCc1ccc(C(=O)O/N=C(\N)c2ccccn2)cc1`, for which the inhibition came to 99.7% with PEG-3 [1] and 102% with PEG-3 [2].

With `COc1ccc(NC(=O)N(C)[C@H]2C[C@H]3c4[nH]c5ccc(-c6cccc(C)c6)cc5c4CCN3C[C@H]2[C@H](C)O)cc1`, the inhibition was 98.4% with PEG-3 [1] and 97.1% with PEG-3 [2].

Turning to `CC(C)n1nc(C(=O)Oc2cc(Cl)ccc2Cl)c2ccccc2c1=O`, the results for the inhibition in the test with PEG-3 [1] and in the test with PEG-3 [2] were 98.6% and 97.5%, respectively.

For the molecule `CC(C)(C)c1ccc(OCCCNCc2ccccc2)cc1`, the inhibition is 99.8% with PEG-3 [1] and 98% in the test with PEG-3 [2].

For the molecule `CC(=O)N1CCN(c2cc(-c3ccccc3)nc3cc(-c4cccc(Cl)c4)nn23)CC1`, the inhibition was 101% in the test with PEG-3 [1] and 95.5% with PEG-3 [2].

On to `CCN(CC)CCCCNc1ncc2cc(-c3cc(OC)cc(OC)c3)c(NC(=O)NC(C)(C)C)nc2n1`, for which the inhibition is 97.1% with PEG-3 [1] and 101% in the test with PEG-3 [2].

For `Cc1cccc(/C=C2/Sc3ccc(C(=O)NCCN4CCCC4)cc3NC2=O)c1`, the inhibition in the test with PEG-3 [1] came to 99.2%; in the test with PEG-3 [2], 101%.

With `Cc1ccc2[nH]c(=O)c(C3C(C#N)=C(N)Oc4c3ccc3cccnc43)cc2c1` (centres undefined), the results for the inhibition with PEG-3 [1] and in the test with PEG-3 [2] were 99.2% and 98.6%, respectively.
